From publication PMC7862700, “An all-to-all approach to the identification of sequence-specific readers for epigenetic DNA modifications on cytosine”

Assays:
Test in all cases: DAPPL (digital affinity profiling via proximity ligation, sequencing); 10 mM Tris-HCl pH 7.5, 50 mM NaCl, 1 mM DTT, 4% glycerol, room temperature, 30 min; GST-TFs on glutathione beads, 16-mer random dsDNA library, 0.1% formaldehyde crosslink after washing; high values mean tight binding
FEV = molecular target: T1, FEV (Homo sapiens, UniProt Q99581 1-238); conditions: protein: recombinant; tags: N-terminal GST; dsDNA, one strand shown
T1 sequence: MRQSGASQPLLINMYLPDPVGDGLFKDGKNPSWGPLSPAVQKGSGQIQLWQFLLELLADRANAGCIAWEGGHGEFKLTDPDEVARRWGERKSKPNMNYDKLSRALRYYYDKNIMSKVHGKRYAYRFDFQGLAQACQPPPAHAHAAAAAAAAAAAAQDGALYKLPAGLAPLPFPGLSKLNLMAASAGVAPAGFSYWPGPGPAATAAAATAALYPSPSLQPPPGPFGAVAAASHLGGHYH
How it was run: (§1)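 Human transcription factors fused to GST were expressed in yeast, captured on glutathione beads, given DNA barcodes and pooled with a GST-only negative control. Pools were incubated with 200 nmole of a 16-mer random double-stranded DNA library in Tris/NaCl/DTT/glycerol buffer at room temperature for 30 min. They were then washed, crosslinked with 0.1% formaldehyde, proximity-ligated (BsaI/T4 ligase, 1 h, 37 °C), PCR-amplified and sequenced on an Illumina NextSeq500. Binding signal is each 6-mer's read frequency for a factor divided by its frequency for the GST control.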

ETV5 = ETV5 (Homo sapiens, UniProt P41161 1-510); conditions: protein: recombinant; tags: N-terminal GST; dsDNA, one strand shown
How it was run: as §1

HSF1 = HSF1 (Homo sapiens, UniProt Q00613 1-529); conditions: protein: recombinant; tags: N-terminal GST; chain copies: 3; dsDNA, one strand shown
How it was run: as §1

SPIC = molecular target: T2, SPIC (Homo sapiens, UniProt Q8N5J4 1-248); conditions: protein: recombinant; tags: N-terminal GST; dsDNA, one strand shown
T2 sequence: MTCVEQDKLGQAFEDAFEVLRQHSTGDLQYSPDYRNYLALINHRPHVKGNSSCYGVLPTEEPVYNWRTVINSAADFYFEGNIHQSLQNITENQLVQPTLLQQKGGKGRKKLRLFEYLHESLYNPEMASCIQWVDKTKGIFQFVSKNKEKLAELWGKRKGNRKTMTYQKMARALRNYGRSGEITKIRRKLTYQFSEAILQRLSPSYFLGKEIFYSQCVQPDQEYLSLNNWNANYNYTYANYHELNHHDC
How it was run: as §1

ELF4 = ELF4 (Homo sapiens, UniProt Q99607 1-663); conditions: protein: recombinant; tags: N-terminal GST; dsDNA, one strand shown
How it was run: as §1

ELK4 = molecular target: T3, ELK4 (Homo sapiens, UniProt P28324-2 1-405); conditions: protein: recombinant; tags: N-terminal GST; dsDNA, one strand shown
T3 sequence: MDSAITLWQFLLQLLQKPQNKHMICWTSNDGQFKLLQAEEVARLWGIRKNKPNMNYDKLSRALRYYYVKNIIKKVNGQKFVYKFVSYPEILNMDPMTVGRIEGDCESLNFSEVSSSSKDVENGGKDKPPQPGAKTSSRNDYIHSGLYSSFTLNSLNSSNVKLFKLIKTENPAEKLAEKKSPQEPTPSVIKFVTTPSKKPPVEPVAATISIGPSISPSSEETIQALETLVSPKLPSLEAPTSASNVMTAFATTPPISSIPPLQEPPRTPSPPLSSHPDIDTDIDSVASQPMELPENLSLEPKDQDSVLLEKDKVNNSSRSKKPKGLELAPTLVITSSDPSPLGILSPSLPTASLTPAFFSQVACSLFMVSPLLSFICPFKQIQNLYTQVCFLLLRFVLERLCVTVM
How it was run: as §1

ETV2 = molecular target: T4, ETV2 (Homo sapiens, UniProt O00321 1-342); conditions: protein: recombinant; tags: N-terminal GST; dsDNA, one strand shown
T4 sequence: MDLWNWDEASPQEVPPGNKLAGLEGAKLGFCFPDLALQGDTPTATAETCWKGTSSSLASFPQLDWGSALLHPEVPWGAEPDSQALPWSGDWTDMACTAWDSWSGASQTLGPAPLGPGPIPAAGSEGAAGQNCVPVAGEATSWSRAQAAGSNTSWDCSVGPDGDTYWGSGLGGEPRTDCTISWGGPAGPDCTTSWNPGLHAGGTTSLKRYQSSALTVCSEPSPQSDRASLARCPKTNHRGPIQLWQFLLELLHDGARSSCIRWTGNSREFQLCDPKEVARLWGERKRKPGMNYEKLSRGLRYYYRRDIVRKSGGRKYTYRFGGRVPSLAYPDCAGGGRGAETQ
How it was run: as §1

ELF3 = molecular target: T5, ELF3 (Homo sapiens, UniProt P78545 1-371); conditions: protein: recombinant; tags: N-terminal GST; dsDNA, one strand shown
T5 sequence: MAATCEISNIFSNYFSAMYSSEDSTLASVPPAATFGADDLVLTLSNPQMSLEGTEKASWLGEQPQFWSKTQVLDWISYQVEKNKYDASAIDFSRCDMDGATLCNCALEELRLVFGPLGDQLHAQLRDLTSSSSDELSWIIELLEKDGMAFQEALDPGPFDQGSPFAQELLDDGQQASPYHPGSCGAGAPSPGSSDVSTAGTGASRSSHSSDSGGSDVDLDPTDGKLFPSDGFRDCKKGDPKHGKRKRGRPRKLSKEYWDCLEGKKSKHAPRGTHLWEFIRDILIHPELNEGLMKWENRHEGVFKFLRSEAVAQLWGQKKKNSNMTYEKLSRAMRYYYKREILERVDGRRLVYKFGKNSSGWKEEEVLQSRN
How it was run: as §1

CRX = CRX (Homo sapiens, UniProt O43186 1-299); conditions: protein: recombinant; tags: N-terminal GST; dsDNA, one strand shown
How it was run: as §1

ETV1 = ETV1 (Homo sapiens, UniProt P50549 1-477); conditions: protein: recombinant; tags: N-terminal GST; dsDNA, one strand shown
How it was run: as §1

ERF = molecular target: T6, ERF (Homo sapiens, UniProt P50548 1-548); conditions: protein: recombinant; tags: N-terminal GST; dsDNA, one strand shown
T6 sequence: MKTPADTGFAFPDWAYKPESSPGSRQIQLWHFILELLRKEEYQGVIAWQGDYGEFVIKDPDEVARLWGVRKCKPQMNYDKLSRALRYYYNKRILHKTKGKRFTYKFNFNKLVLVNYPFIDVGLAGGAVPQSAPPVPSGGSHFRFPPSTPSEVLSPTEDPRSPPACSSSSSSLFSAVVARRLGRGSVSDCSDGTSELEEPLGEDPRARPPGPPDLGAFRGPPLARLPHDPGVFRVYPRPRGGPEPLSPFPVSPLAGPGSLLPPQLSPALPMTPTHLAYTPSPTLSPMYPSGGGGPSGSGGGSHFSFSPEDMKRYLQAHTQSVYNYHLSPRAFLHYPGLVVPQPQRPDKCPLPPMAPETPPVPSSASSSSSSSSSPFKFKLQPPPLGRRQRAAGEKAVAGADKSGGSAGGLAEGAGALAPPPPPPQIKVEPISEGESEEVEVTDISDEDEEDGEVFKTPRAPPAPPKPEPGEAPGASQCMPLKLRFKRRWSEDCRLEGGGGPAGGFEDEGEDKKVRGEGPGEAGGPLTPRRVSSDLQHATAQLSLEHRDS
How it was run: as §1

ETV3L = molecular target: T7, ETV3L (Homo sapiens, UniProt Q6ZN32 1-361); conditions: protein: recombinant; tags: N-terminal GST; dsDNA, one strand shown
T7 sequence: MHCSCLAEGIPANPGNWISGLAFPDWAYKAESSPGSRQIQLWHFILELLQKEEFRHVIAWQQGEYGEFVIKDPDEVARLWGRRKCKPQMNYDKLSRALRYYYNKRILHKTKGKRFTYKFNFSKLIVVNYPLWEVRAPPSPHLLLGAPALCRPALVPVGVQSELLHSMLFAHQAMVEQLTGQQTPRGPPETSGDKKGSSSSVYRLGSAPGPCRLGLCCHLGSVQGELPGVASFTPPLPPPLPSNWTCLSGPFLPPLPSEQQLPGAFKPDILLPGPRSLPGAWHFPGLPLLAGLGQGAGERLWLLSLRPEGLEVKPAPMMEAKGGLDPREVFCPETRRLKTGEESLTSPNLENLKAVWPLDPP
How it was run: as §1

ETS2 = molecular target: T8, ETS2 (Homo sapiens, UniProt P15036 1-469); conditions: protein: recombinant; tags: N-terminal GST; dsDNA, one strand shown
T8 sequence: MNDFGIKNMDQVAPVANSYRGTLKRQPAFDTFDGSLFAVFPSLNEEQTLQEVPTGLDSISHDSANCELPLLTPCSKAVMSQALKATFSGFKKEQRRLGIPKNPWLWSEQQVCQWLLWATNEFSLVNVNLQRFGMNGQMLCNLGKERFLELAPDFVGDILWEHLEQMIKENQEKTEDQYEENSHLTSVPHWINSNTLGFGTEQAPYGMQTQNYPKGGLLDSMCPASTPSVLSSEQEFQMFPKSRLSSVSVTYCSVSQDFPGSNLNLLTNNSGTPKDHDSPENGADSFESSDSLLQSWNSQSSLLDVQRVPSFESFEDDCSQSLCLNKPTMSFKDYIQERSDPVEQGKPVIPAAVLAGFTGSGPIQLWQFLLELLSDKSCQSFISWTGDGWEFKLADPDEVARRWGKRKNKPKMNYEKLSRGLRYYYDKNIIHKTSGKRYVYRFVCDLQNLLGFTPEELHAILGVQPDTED
How it was run: as §1

SPDEF = molecular target: T9, SPDEF (Homo sapiens, UniProt O95238 1-335); conditions: protein: recombinant; tags: N-terminal GST; dsDNA, one strand shown
T9 sequence: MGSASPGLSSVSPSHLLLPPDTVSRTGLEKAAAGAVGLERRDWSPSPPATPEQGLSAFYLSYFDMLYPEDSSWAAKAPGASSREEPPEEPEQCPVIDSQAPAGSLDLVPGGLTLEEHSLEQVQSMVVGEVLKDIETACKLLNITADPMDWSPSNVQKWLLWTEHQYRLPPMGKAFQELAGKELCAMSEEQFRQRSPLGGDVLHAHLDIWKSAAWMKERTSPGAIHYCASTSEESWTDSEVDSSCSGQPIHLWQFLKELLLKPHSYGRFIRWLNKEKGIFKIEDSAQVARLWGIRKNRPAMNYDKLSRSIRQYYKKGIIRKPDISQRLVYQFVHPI
How it was run: as §1

ETV7 = molecular target: T10, ETV7 (Homo sapiens, UniProt Q9Y603 1-341); conditions: protein: recombinant; tags: N-terminal GST; dsDNA, one strand shown
T10 sequence: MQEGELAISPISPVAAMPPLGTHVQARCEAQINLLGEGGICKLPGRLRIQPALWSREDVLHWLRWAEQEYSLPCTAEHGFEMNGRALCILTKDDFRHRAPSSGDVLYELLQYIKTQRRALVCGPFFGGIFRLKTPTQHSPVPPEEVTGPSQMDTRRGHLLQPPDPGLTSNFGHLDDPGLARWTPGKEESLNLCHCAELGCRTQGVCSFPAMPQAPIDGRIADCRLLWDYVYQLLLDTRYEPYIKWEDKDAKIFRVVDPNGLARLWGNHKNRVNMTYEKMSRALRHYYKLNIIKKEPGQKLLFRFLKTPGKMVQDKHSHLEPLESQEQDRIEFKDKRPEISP
How it was run: as §1

ELF5 = molecular target: T11, ELF5 (Homo sapiens, UniProt Q9UKW6-2 1-255); conditions: protein: recombinant; tags: N-terminal GST; dsDNA, one strand shown
T11 sequence: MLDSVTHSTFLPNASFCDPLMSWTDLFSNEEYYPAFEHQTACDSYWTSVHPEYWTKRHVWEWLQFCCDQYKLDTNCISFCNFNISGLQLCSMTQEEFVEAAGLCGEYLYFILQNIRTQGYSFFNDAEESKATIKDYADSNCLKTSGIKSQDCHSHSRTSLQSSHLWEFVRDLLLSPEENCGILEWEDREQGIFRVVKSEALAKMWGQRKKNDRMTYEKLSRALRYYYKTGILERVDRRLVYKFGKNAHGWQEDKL
How it was run: as §1

ETV3 = molecular target: T12, ETV3 (Homo sapiens, UniProt P41162-2 1-143); conditions: protein: recombinant; tags: N-terminal GST; dsDNA, one strand shown
T12 sequence: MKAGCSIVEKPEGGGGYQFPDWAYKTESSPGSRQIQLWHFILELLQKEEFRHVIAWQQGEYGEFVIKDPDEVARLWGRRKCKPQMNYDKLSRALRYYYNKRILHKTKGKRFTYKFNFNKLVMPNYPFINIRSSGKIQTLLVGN
How it was run: as §1

ETV6 = ETV6 (Homo sapiens, UniProt P41212 1-452); conditions: protein: recombinant; tags: N-terminal GST; dsDNA, one strand shown
How it was run: as §1

Chain of ETV1 (P50549 whole entry): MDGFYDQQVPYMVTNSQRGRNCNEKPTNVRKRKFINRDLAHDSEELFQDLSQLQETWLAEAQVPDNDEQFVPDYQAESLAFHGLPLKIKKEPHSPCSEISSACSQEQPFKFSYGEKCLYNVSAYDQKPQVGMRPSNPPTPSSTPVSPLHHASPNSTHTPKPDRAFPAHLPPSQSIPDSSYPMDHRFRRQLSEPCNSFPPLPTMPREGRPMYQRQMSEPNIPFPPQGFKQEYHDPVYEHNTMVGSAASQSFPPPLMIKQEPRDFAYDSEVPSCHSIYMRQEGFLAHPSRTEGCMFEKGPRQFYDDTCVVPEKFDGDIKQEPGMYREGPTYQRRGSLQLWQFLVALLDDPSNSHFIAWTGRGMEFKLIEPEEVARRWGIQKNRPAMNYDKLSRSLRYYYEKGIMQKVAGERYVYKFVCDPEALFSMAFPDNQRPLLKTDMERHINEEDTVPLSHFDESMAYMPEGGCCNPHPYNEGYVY
Chain of ETV5 (P41161 whole entry): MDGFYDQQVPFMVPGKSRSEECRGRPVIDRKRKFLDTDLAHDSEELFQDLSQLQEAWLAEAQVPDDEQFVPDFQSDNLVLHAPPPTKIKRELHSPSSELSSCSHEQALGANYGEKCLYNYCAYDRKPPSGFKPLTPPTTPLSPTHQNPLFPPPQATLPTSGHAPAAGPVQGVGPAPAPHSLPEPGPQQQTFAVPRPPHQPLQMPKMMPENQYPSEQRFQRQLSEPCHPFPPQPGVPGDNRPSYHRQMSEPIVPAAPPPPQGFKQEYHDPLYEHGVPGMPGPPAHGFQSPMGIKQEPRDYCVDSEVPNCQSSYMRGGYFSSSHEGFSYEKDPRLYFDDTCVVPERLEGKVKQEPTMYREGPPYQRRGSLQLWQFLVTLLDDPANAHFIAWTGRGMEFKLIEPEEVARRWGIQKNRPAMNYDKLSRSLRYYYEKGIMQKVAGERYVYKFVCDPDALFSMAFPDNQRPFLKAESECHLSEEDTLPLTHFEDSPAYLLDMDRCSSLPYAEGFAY
Chain of HSF1 (Q00613 whole entry): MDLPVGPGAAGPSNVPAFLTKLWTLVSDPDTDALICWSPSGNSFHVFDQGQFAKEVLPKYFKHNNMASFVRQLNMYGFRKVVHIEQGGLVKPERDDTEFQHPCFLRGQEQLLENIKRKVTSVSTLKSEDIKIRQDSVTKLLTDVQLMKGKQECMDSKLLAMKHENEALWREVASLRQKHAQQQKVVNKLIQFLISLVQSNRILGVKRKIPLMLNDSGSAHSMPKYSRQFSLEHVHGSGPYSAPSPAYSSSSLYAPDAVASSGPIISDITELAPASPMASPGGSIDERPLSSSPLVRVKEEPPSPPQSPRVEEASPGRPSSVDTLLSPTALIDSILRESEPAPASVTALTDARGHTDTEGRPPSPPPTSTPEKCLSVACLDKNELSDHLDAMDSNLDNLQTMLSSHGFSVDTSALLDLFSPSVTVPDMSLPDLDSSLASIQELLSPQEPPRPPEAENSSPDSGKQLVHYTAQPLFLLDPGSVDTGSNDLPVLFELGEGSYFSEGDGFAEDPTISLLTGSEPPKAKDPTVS
Chain of ETV6 (P41212 whole entry): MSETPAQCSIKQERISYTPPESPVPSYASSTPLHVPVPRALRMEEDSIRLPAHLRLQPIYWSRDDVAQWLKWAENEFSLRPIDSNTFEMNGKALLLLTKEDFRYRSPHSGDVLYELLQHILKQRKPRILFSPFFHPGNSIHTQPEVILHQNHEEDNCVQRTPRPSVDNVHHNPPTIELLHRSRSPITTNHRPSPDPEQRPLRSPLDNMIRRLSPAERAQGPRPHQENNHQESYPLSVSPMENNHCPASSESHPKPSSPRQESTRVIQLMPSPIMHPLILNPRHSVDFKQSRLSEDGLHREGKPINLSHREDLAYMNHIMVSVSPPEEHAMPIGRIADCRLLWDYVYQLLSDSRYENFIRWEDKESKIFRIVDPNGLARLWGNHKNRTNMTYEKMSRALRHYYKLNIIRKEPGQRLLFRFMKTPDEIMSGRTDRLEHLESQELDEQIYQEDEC
Chain of CRX (O43186 whole entry): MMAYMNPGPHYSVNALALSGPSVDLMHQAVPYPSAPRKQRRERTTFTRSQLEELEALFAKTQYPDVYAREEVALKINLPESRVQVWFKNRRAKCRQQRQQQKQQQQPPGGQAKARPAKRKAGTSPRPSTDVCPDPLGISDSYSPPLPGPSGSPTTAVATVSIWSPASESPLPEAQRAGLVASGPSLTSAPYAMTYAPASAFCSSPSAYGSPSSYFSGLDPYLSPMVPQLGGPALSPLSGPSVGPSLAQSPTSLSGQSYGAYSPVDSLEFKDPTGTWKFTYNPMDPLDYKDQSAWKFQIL
Chain of ELF4 (Q99607 whole entry): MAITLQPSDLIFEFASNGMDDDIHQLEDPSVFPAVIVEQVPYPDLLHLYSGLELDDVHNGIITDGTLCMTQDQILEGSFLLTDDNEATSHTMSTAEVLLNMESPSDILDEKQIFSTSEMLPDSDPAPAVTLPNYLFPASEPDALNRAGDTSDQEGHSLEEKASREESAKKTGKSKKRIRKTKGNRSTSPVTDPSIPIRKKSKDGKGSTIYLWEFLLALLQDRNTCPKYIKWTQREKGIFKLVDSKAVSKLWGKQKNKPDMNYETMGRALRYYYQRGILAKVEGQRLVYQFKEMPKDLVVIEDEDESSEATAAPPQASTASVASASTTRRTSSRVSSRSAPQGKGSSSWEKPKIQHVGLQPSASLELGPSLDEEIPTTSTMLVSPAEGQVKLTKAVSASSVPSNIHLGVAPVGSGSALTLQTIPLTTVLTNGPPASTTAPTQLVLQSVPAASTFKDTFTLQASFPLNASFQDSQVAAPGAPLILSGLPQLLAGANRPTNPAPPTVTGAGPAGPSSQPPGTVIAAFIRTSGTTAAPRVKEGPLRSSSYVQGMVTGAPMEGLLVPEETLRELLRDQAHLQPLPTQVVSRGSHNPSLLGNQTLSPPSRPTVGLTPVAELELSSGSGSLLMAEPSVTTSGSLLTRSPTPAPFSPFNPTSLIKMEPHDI

For TACCTT, the binding signal (FEV) was 1.34 fold enrichment (6-mer frequency, TF over GST control), the binding signal (ETV5) was 1.4 fold enrichment (6-mer frequency, TF over GST control) and the binding signal (HSF1) was 1.3 fold enrichment (6-mer frequency, TF over GST control). The binding signal (SPIC) was 1.3 fold enrichment (6-mer frequency, TF over GST control), the binding signal (ELF4) was 1.38 fold enrichment (6-mer frequency, TF over GST control) and the binding signal (ELK4) was 1.46 fold enrichment (6-mer frequency, TF over GST control). The binding signal (ETV2) was 1.6 fold enrichment (6-mer frequency, TF over GST control), the binding signal (ELF3) was 1.31 fold enrichment (6-mer frequency, TF over GST control) and the binding signal (CRX) was 1.55 fold enrichment (6-mer frequency, TF over GST control). For the same sequence, the binding signal (ETV1) was 1.5 fold enrichment (6-mer frequency, TF over GST control), the binding signal (ERF) was 1.51 fold enrichment (6-mer frequency, TF over GST control) and the binding signal (ETV3L) was 1.34 fold enrichment (6-mer frequency, TF over GST control). For the same sequence, the binding signal (ETS2) was 1.44 fold enrichment (6-mer frequency, TF over GST control), the binding signal (SPDEF) was 1.39 fold enrichment (6-mer frequency, TF over GST control) and the binding signal (ETV7) was 1.37 fold enrichment (6-mer frequency, TF over GST control). The binding signal (ELF5) was 1.49 fold enrichment (6-mer frequency, TF over GST control), the binding signal (ETV3) was 1.29 fold enrichment (6-mer frequency, TF over GST control) and the binding signal (ETV6) was 1.5 fold enrichment (6-mer frequency, TF over GST control).
